In PMC4336329 (PLoS ONE, 2015):
The whole screen tested about 310,000 compounds, of which about 14,000 (4.5%) showed an effect of 50% or more. The effect is printed as a negative number. For the sample, strong results were picked, then their nearest neighbours and some compounds at random.

Biological target: human ether-à-go-go-related gene (hERG) potassium channel (human, UniProt Q12809)
Assay: primary screen, population patch clamp on CHO cells stably expressing hERG; higher = less effect of the substance
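Further: peak tail current of the secondary pulse compared with the same well before compound.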

human ether-à-go-go-related gene (hERG) potassium channel, sequence (Q12809 whole entry, looked up): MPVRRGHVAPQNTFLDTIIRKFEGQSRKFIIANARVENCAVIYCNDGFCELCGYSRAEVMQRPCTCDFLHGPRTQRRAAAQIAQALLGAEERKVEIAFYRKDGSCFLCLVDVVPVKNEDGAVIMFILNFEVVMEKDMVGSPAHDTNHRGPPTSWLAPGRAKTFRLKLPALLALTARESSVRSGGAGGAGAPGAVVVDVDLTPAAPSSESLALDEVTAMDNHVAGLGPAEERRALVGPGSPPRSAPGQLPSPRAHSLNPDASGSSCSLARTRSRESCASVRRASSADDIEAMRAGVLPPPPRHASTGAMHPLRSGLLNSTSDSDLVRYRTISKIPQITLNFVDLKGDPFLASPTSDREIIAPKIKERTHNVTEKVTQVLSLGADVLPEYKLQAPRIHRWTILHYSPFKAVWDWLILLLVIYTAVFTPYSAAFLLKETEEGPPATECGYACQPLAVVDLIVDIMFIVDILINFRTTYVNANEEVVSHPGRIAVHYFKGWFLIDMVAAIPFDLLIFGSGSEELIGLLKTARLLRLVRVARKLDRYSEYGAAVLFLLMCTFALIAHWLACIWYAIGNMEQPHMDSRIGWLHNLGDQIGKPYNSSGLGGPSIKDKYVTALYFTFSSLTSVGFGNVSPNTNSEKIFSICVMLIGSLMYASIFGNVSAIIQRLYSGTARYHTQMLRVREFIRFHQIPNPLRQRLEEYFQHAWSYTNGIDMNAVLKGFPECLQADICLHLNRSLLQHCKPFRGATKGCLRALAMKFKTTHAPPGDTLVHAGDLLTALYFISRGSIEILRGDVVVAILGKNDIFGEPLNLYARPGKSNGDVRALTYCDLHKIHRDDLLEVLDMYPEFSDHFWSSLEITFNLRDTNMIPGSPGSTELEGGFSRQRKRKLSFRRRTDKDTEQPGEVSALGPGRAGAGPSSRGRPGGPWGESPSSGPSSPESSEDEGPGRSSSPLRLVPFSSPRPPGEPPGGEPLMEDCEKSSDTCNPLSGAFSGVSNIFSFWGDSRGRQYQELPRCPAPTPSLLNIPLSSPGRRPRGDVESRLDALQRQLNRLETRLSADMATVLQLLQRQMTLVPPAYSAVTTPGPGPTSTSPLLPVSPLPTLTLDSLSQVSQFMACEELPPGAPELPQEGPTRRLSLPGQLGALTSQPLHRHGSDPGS

Compound | hERG current change (%, negative = inhibition) at 10uM
COc1ccccc1CC(=O)Nc1cccc(C(=O)Nc2nccs2)c1 | -0.755%
CC1(C)CC(=O)c2cnc(NCC3CCCO3)nc2C1 (stereo not shown) | 7.24%
O=C(Nc1ccccc1C(F)(F)F)C1CCN(C(=O)c2cccs2)CC1 | 10.5%
Cc1cccc(N=C2C(=O)Nc3c(Cl)cccc32)c1 | 18.5%
CCC1CCCCN1C(=O)c1cc2c(=O)n3cccc(C)c3nc2s1 (stereo not shown) | 4.01%
Cc1cccc(NC(=O)c2ccccc2NC(=O)c2ccccc2)n1 | -0.693%
COc1ccc(-n2c(SCc3ccc(C#N)cc3)nnc2-c2ccccn2)cc1 | -58.3%
COc1nnc(-c2ccc(C)c(S(=O)(=O)N(C)C)c2)c2ccccc12 | -77.6%
Cc1ccc(C2c3[nH]c4ccccc4c3C[C@H]3C(=O)N(c4ccccc4C(=O)N4CCC[C@@H]4C(=O)O)C(=O)N23)cc1 (stereo partly shown) | -0.654%
Nc1cc[n+](CC(=O)c2ccc3c(c2)OCCO3)cc1.[Br-] | -0.154%
O=C(CCN1C(=O)C2C3C=CC(C3)C2C1=O)N1CCN(c2ccccc2F)CC1 (stereo not shown) | -4.87%
COc1ccc(OC)c(NC(=O)C(=O)NNC(=O)c2cccs2)c1 | 10.9%
COc1cc(OC)c(NS(=O)(=O)c2cn(C)cn2)cc1Cl | 5.67%
O=C(Nc1cc(S(=O)(=O)N2CCOCC2)ccc1N1CCOCC1)c1cn2ccccc2n1 | -52.3%
Cc1ccccc1OCc1nc(-c2ccc(NC(=O)c3ccco3)cc2)no1 | 5.41%
CCOc1ccccc1CN1CCN(Cc2csc(C(C)=O)c2)CC1CCO (stereo not shown) | -44.5%
O=C(O)C(=O)O.O=C(c1ccncc1)N1CCN(C2CCCCC2)CC1 | -23.4%
COc1ccc(C(O)Cn2c(=N)n(CCCN(C)C)c3ccccc32)cc1.Cl (stereo not shown) | -13%
Cc1cccc(-n2cc(CN3CCN(Cc4nccn4C)CC3)c(-c3cccc(F)c3)n2)c1 | 2.98%
OC(CNc1nc(-c2cccnc2)nc2ccccc12)c1ccccc1 (stereo not shown) | -36.4%
COc1ccc(Nc2nnc(-c3ccc(C(=O)NCCO)cc3)c3ccccc23)cc1 | -4.6%
NC(=O)C1(N2CCCCC2)CCN(C(=O)c2cccn3c(=O)c4cc(Cl)ccc4nc23)CC1 | -30.1%
COc1ccccc1CN(C)C(=O)c1cc(C)nc2ccccc12 | -65.1%
COc1ccc(-n2c(SCCNCCO)nc3sc4c(c3c2=O)CCCC4)cc1 | -55.7%
COc1cc(CN2CCN(CCCc3ccccc3)C(CCO)C2)cc(OC)c1O (stereo not shown) | -61.5%
